ELG1 genotoxic: qHTS screen for small molecules that induce genotoxicity in human embryonic kidney (HEK293T) cells expressing luciferase-tagged ELG1 | Potency, µM (doses to about 46 µM), usual class: activators | HEK293T ELG1-luciferase reporter, luminescence, 16 h | 330,000 tested, 1.3% active; also: nearly all actives have a fitted effect of over 60% in size
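After overnight (16 hr) compound treatment at 37 °C, ELG1-luciferase HEK293T cells were lysed with ONE-Glo; luminescence quantified 30 min later at room temperature.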
FLuc modulator: qHTS profiling assay for firefly luciferase inhibitor/activator using purifed enzyme and Km concentrations of substrates (counterscreen for miR-21 project); AID 588342, 2011; Potency, µM (highest dose often 57.5 µM), actives largely listed as inhibitors; 360,000 tested, 6.9% active; purified FLuc, Km substrates, luminescence inhibition; Luciferin 4-monooxygenase (Photinus pyralis), P08659; also: nearly all actives have a fitted effect of over 55% in size
Target sequence (P08659 whole entry, looked up): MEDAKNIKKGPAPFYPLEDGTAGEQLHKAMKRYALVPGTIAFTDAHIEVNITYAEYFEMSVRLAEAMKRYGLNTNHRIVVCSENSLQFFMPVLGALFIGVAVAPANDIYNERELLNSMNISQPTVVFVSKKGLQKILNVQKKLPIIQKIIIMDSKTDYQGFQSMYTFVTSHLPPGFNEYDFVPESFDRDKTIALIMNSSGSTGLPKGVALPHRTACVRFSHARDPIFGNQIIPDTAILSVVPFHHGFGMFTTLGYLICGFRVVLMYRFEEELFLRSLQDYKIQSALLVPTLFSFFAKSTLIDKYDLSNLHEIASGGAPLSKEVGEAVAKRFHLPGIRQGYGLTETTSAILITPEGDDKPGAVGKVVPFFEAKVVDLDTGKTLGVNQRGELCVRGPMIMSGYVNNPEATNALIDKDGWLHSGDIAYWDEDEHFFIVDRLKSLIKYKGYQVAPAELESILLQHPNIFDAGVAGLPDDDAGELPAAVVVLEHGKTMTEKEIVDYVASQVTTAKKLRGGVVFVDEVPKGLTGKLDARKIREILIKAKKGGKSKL
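Purified P. pyralis luciferase (10nM final) with 10uM D-luciferin and 10uM ATP (Km levels) in 50mM Tris acetate pH 7.5, 10mM Mg acetate, 0.01% Tween-20, 0.05% BSA; qHTS 6-point titration, ~60 µM downward; luminescence read.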
NPC1 promoter act: qHTS Assay for NPC1 Promoter Activators | Huh7 NPC1 promoter luciferase reporter, 24 h | Potency, µM (titrated, usually from 9.22 µM), hits mostly activators | 320,000 tested, 2.4% active; also: nearly all actives have a fitted effect of over 60% in size
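Luminescence read-out of NPC1 promoter-driven luciferase in stably transfected Huh7 cells; compounds delivered in DMSO and left 24 h at 37C, 5% CO2, qHTS titration format.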
SMN2 splice enh: qHTS Assay for Enhancers of SMN2 Splice Variant Expression. HEK293 SMN2-luciferase splicing reporter, luminescence, 30-36 h. 210,000 tested, 2.8% active. Potency, µM (top dose mostly 46.1 µM), actives largely listed as activators; also: nearly all actives have a fitted effect of over 55% in size
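HEK293 cells carry an SMN2 minigene-luciferase reporter in which exon 7 inclusion puts luciferase in frame. Cells were seeded at 2000 cells/well, attached for 10-12 hours, then exposed to compounds for 30-36 hours at 37C before ONE-Glo luminescence.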
Rab9 promoter act: qHTS Assay for Rab9 Promoter Activators. Huh7 Rab9 promoter-luciferase reporter, luminescence, 24 h. Potency, µM (series often up to 9.22 µM), hits mostly activators. 320,000 tested, 2.8% active. AID 485297, 2010; also: nearly all actives have a fitted effect of over 60% in size
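Cell-based reporter: Huh7 stable for Rab9 promoter-driven luciferase, plated in reduced-serum medium with 10% FBS at 1500 cells/well, compound-treated 24 h at 37 °C, luminescence read after 10 min reagent.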
Of the large screens only hits and unclear results are named; the others gave an inactive call. Only some compounds are listed: those with a hit (about 7.5% of all), similar ones and a draw of the others. Calls follow the shape of the dose curve; as a rule, active = well fitted curve in the direction sought with a large enough effect; inconclusive = small, poorly fitted or top-dose-only effect, or another doubt; inactive = no such curve, though single readings can be large; an effect the other way counts as inactive or inconclusive.

Nc1nc(SCC(=O)Nc2ncc(Cl)cc2Cl)n[nH]1	none (no result: SMN2 splice enh)
O=S(=O)(c1cccc2nsnc12)N1CCc2ccccc21	ELG1 genotoxic inconclusive, FLuc modulator 21µM, NPC1 promoter act inconclusive, SMN2 splice enh inconclusive, Rab9 promoter act 3.5µM
COc1ccc(C2C(=O)N(C3CCC(C)CC3)CC(=O)N2C2CCCC2)cc1OC (stereo unspecified)	none (no result: ELG1 genotoxic, NPC1 promoter act, SMN2 splice enh, Rab9 promoter act)
CCOc1ccc(CCNC(=O)c2ccc(CS(=O)Cc3ccc(Cl)cc3)o2)cc1 (stereo unspecified)	FLuc modulator inconclusive (no result: SMN2 splice enh)
CCCCC(=O)Nc1cccc(NC(=O)c2ccc3c(c2)OCO3)c1	FLuc modulator 19µM, SMN2 splice enh inconclusive
COc1ccc(/C=N/NC(N)=S)cc1	FLuc modulator inconclusive (no result: SMN2 splice enh)
COc1cc(NC(=O)C2CCC(CNS(=O)(=O)c3csc(C(N)=O)c3)CC2)cc(OC)c1 (stereo unspecified)	none (no result: SMN2 splice enh)
Cc1cc(C(=O)O)ccc1-n1c(C)cc(/C=C(/C#N)C(=O)Nc2ccccc2)c1C	FLuc modulator inconclusive (no result: SMN2 splice enh)
Cc1cccc(C(=O)NCC(c2cccs2)N2CCOCC2)c1 (stereo unspecified)	none (no result: SMN2 splice enh)
Cc1ccc(NC(=O)C2CCCN(c3nnc(-n4c(C)ccc4C)s3)C2)c(C)c1 (stereo unspecified)	none (no result: ELG1 genotoxic, NPC1 promoter act, Rab9 promoter act)
Nc1cc(=O)nc(SCC(=O)Nc2cccc(Cl)c2)n1CCc1ccccc1	none (no result: ELG1 genotoxic, NPC1 promoter act, Rab9 promoter act)
CCc1ccn2cc(-c3cc(-c4ccccc4)no3)nc2c1	ELG1 genotoxic inconclusive, FLuc modulator 0.067µM (no result: SMN2 splice enh)
COc1ccc2c(c1)CCc1c(C(=O)N3CCCc4ccccc43)noc1-2	ELG1 genotoxic inconclusive, FLuc modulator 13.5µM
COc1cccc(C2C(C(=O)c3cc4ccccc4o3)=C(O)C(=O)N2CCN2CCOCC2)c1 (stereo unspecified)	none (no result: SMN2 splice enh)
CCOc1ccc(Nc2oc(-c3ccc(Cl)cc3)nc2C#N)cc1	ELG1 genotoxic inconclusive, FLuc modulator inconclusive, SMN2 splice enh inconclusive
COc1ccc(N=Nc2cc(C)ccc2O)cc1	ELG1 genotoxic 3.7µM, FLuc modulator 0.48µM, NPC1 promoter act 1.1µM, Rab9 promoter act 0.4µM (no result: SMN2 splice enh)
CN(C)c1ccc2c3c(ccc(N(C)C)c13)C(=O)OC2	none (no result: SMN2 splice enh)
CCc1nnc(NS(=O)(=O)c2ccc(N/C=C\C(=O)c3cccc4ccccc34)cc2)s1	none
Cc1ccc(-c2nc3cccnc3s2)cc1NC(=O)C(C)C	FLuc modulator 10.7µM (no result: ELG1 genotoxic, NPC1 promoter act, SMN2 splice enh, Rab9 promoter act)
O=C(O)CC(C(=O)O)N1C(=O)/C(=C/c2ccc(-c3nc4ccccc4s3)o2)SC1=S (stereo unspecified)	FLuc modulator 19µM
CN1CCN(c2ccc(Cl)cc2NC(=O)CCN2C(=O)c3ccccc3C2=O)CC1	none
Nc1c(-c2cccs2)cnn1-c1nc(-c2ccc(F)cc2)cs1	FLuc modulator 7.6µM, NPC1 promoter act inconclusive, Rab9 promoter act inconclusive
O=C(Nc1ccc(-c2csc(Nc3cccc(C(F)(F)F)c3)n2)cc1)c1ccccc1	none (no result: SMN2 splice enh)
O=C(Nc1cccc(-c2cn3ccccc3n2)c1)c1cccc(Cl)c1	FLuc modulator 2.4µM
CCN(CC)C(=O)CSc1nc(-c2ccccc2)cc(-c2ccc(OC)cc2)c1C#N	FLuc modulator 16.9µM (no result: ELG1 genotoxic, NPC1 promoter act, Rab9 promoter act)
O=C(O)c1ccc(/C=C/c2nc3ccccc3c(=O)[nH]2)cc1	FLuc modulator 15.1µM (no result: SMN2 splice enh)
Clc1ccccc1/C=N/NC1=Nc2cccc3cccc1c23	ELG1 genotoxic 16µM, FLuc modulator 0.85µM, NPC1 promoter act inconclusive, SMN2 splice enh 5.6µM, Rab9 promoter act 4.5µM
COc1cccc(OC)c1C(=O)Nc1cccc(-c2nc3ccccc3[nH]2)c1	none (no result: SMN2 splice enh)
C[n+]1ccccc1COc1ccc(C(C)(C)C)cc1	none
O=C(Nc1cccc(Cl)c1)c1ccc2c(c1)OCCO2	ELG1 genotoxic 2.1µM, FLuc modulator 1.1µM, NPC1 promoter act 1.3µM, Rab9 promoter act 1.8µM (no result: SMN2 splice enh)
CN(C)c1ccc(-c2ccccc2)nn1	ELG1 genotoxic 8.2µM, FLuc modulator 10.7µM, NPC1 promoter act 1.58µM, SMN2 splice enh 15.8µM, Rab9 promoter act 1.58µM
Clc1ccc(-c2noc(CN3CCOCC3)n2)cc1	ELG1 genotoxic inconclusive, FLuc modulator inconclusive, NPC1 promoter act 2µM, Rab9 promoter act 3.2µM (no result: SMN2 splice enh)
O=C(CSc1ncn(-c2ccccc2)n1)Nc1nncs1	none
